M1 ag – activates human CHRM1 receptor; CHO-K1 hM1, Fluo-8 calcium fluorescence, agonist mode; 0% DMSO, 100% acetylcholine EC100; activation, % at 3 µM; 0.33% of 360,000 active; AID 588814;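 active = activation above the run's mean compound activation plus 3 SD, cut at about 16% in these data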;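 note: peak over basal fluorescence ratio within a 140 s kinetic read after compound addition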
Target sequence (P11229 whole entry, looked up): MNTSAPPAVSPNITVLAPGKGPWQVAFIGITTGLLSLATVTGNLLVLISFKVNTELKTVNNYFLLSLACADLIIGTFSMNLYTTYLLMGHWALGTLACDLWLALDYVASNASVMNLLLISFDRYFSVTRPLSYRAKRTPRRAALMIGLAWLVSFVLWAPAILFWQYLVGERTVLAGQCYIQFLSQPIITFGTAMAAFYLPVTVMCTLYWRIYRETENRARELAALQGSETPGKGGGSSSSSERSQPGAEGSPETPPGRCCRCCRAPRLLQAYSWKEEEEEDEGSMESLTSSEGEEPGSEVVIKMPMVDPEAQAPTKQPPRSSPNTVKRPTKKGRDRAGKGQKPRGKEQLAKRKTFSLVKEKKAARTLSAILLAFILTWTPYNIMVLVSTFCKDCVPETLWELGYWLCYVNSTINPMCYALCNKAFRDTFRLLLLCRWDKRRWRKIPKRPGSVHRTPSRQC
CHO-K1 Ca ag – nonselective activator or artifact in parental CHO-K1 cells; Fluo-8 calcium fluorescence; scaled to maximal ATP response, vehicle zero; activation, % at 3 µM; 0.48% of 360,000 active; in the data active = activation above about 15%;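 note: untransfected CHO-K1 host cells lacking M1 receptor as counterscreen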
CHO-K1 Ca antag – M1 antagonist counterscreen hit in parental CHO-K1 cells. ATP-induced calcium, Fluo-8 fluorescence. inhibition, % at 3 µM. 0.6% of 360,000 active;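 active = inhibition above a per-plate cutoff, the plate's mean sample inhibition plus 3 SD, cut at about 24% in these data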;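 note: 0% = DMSO plus EC80 ATP and 100% = DMSO alone without ATP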
CHRM1 antagonist – antagonists of human M1 muscarinic receptor | P11229 | CHO-K1 hM1, Fluo-8 calcium fluorescence, ACh EC80 antagonist | inhibition, % at 3 µM | 1.3% of 360,000 active | AID 588852;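 active = percent inhibition above its own plate's cutoff, namely the mean of that plate's compound wells plus 3 SD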;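 note: peak over basal fluorescence ratio during 140 s after agonist addition; 0% = ACh EC80 plus DMSO and 100% = DMSO alone without agonist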
M1 PAM – human CHRM1 positive allosteric modulation | CHO-K1 hM1, Fluo-8 calcium fluorescence, ACh EC20; 0% = ACh EC20, 100% = maximal ACh | activation, % at 3 µM | 0.088% of 360,000 active; in the data active = activation above about 19%, passing the limit was not always enough
M1 PAM parental – counter-screen for M1 PAMs: effect in parental CHO-K1 cells; activation, % at 3 µM; ATP EC20, Fluo-8 calcium fluorescence; 0% at ATP EC20, 100% at ATP max; 0.02% of 360,000 active;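 active = activation above the run cutoff, the mean activation of all test compounds plus 3 SD, cut at about 40% in these data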;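 note: peak over basal fluorescence ratio in a 140 s read after ATP addition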
The depositor's hits bear a star; nt = not tested or not shown. The list is not random: actives were taken first. Their share in the collection is about 2.3%.

SMILES | M1 ag | CHO-K1 Ca ag | CHO-K1 Ca antag | CHRM1 antagonist | M1 PAM | M1 PAM parental
C[C@]12CC[C@H](N)CC1=CCC1C2CC[C@@]2(C)C1CC[C@@H]2O (stereo partly drawn) | -6 | 2 | -13 | -5 | 1 | 19
COc1ccc(C(c2nnnn2-c2ccc3c(c2)OCCO3)N2CCC3(CC2)C(=O)NCN3c2ccccc2)cc1 (stereo not drawn) | 4 | 3 | -11 | -30 | 8 | -1
c1ccc(CCN2CCCCC2)nc1 | -6 | 0 | -5 | -2 | 1 | 12
CC1CCOC(=O)C=CC=CC(=O)OC2CC3OC4C5OC5(C)C(O)CC4(COC(=O)C1O)C2(C)C31CO1 (stereo not drawn) | -2 | 1 | -15 | -19 | 5 | 23
COc1cc(Br)cc(CN2CCN(C)CC2)c1O | -15 | 0 | -5 | 59* | -32 | 2
Cc1ccccc1-[n+]1c(-c2ccccc2)cc(-c2ccccc2)cc1-c1ccccc1 | -8 | 5 | 6 | 65* | -28 | -3
COC(C)(C)CCCC(C)C/C=C/C(C)=C/C(=O)OC(C)C (stereo not drawn) | -5 | 2 | -14 | -7 | 0 | 7
c1ccc(C(OCCN2CCN(c3ncccn3)CC2)c2ccccc2)cc1 | -6 | 4 | 2 | 48* | -27 | 5
COc1ccc(C(=O)C2CCCN(C3CSCCSC3)C2)c(C)c1 (stereo not drawn) | -7 | 12 | -4 | 54* | -23 | 19
C[C@]12CCC3C(CC[C@H]4C[C@@H](O)CC[C@]34C)C1C[C@@H](Br)[C@H]2O (stereo partly drawn) | -3 | 10 | 10 | 13 | -16 | -3
CN1C2CCC1C(COC(=O)c1ccccc1)C(O)C2 (stereo not drawn) | -4 | 1 | -8 | 4 | 2 | -2
COC(=O)C1=C(c2ccccc2)C[C@@H]2CC[C@H]1N2C | -8 | 0 | -10 | 60* | -31 | 18
COC(=O)C1=C(c2ccc(OC(F)(F)F)cc2)C[C@@H]2CC[C@H]1N2C(=O)NC(C)C | -5 | 0 | -8 | 8 | 3 | 12
N#CC(c1cccnc1)N1CCOCC1 (stereo not drawn) | -7 | 1 | -2 | 6 | 4 | -2
CC1([N+](=O)[O-])COP(=O)(Nc2cccc(Br)c2)OC1 (stereo not drawn) | 5 | 4 | -6 | -4 | 1 | 3
CC1CN1c1cc2c(c3c1ccn3C)C1CCC2C1 (stereo not drawn) | 0 | 0 | 11 | -47 | 26* | 14
CC(CC(C#N)(c1ccccc1)c1ccccc1)N1CCOCC1 (stereo not drawn) | -9 | -1 | -10 | 99* | -30 | 11
COC(=O)C1=C(c2ccc(F)cc2OCc2ccccc2)C[C@@H]2CC[C@H]1N2C(=O)N1CCC(C)CC1 | -14 | -1 | 5 | 78* | -39 | 3
CCCOC(=O)c1ccc(-[n+]2c(-c3ccccc3)cc(-c3ccccc3)cc2-c2ccccc2)cc1 | -8 | 5 | 2 | 45* | -27 | 6
C[C@]12CC[C@@H](O)CC1=CCC1C2CC[C@@]2(C)C1CC[C@@H]2N (stereo partly drawn) | -9 | 1 | -8 | 26* | -20 | 7
C[C@H]1CC[C@H]2NCCN[C@H]2C1 | 2 | 0 | -6 | -9 | 17 | 17
COc1cccc(OC)c1CN1CCCC(C(=O)c2cccc(Cl)c2)C1 (stereo not drawn) | -9 | 0 | 7 | 22 | -21 | -19
CSCCC(c1nnnn1C1CCCC1)N1CCC(n2c(=O)[nH]c3ccccc32)CC1 (stereo not drawn) | -1 | 7 | -10 | -5 | -8 | 3
COC(=O)C1=C(c2ccc(F)cc2OCc2ccccc2)C[C@@H]2CC[C@H]1N2C(=O)N1CCCCC1 | -11 | -1 | -7 | -1 | -6 | 9
O=C1Nc2ccc(Br)cc2C(c2ccc(Cl)cc2)=NC1O (stereo not drawn) | 11 | 23* | 13 | 2 | 9 | 9
SMILES | M1 ag | CHO-K1 Ca ag | CHO-K1 Ca antag | CHRM1 antagonist | M1 PAM | M1 PAM parental
CCOC(C(=O)OCCC[N+](C)(CC)CC)(c1ccccc1)c1ccccc1 | -15 | 1 | -10 | 98* | -35 | 7
O=C(Nc1cccc(C(F)(F)F)c1)OC1CN2CCC1CC2 (stereo not drawn) | -11 | 2 | 4 | 102* | -32 | -7
O=[N+]([O-])c1cc(Cl)c(Cl)cc1Cl | -1 | 0 | -17 | 22* | -14 | 3
C[C@]12CCC3[C@@H](CCC4=CC(=O)CC[C@@]43C=O)C1CCC2=O (stereo partly drawn) | -1 | 1 | -7 | 0 | 9 | -7
CSCCC(c1nnnn1C1CCCCC1)N1CCC(n2c(=O)[nH]c3ccccc32)CC1 (stereo not drawn) | -2 | 6 | 15 | 34* | -16 | -6
CCOC(=O)C1(CCc2ccccc2)CCN(Cc2cccc3c2OCO3)CC1 | -13 | 5 | 10 | 34* | -34 | -3
CCOC(=O)[C@]12Cc3cc(Cl)ccc3[C@H]1N(C1CCCCC1)C(=O)c1cc(OC)ccc12 | nt | 4 | 33* | nt | nt | 2
COc1ccc(CNC(=O)CCC(=O)N2C[C@H]3C[C@H](C2)c2cccc(=O)n2C3)cc1 | -4 | 0 | -4 | -10 | 4 | 7
O=C(Cc1ccccc1)OCCN1CCCCC1 | -6 | 0 | -2 | 34* | -20 | 0
CC(=O)OC1(c2ccccc2)CCN(C2CCCCC2)CC1C (stereo not drawn) | -7 | 4 | -1 | 31* | -23 | 4
CC(C)[C@]12CC(=O)[C@H](C)[C@H]1C2 | 3 | 0 | -5 | -8 | 14 | 4
CC1(C)OC(c2ccccc2)=C/C(=C/C=C2C(=O)NC(=O)NC2=O)O1 | 17* | 10 | 4 | 10 | -4 | -3
COC(=O)C1=C(c2ccc(F)cc2F)C[C@@H]2CC[C@H]1N2C(=O)NC(C)C | -9 | 0 | 3 | -4 | -1 | 9
CNCC(O)c1cc(OCc2ccccc2)c(OCc2ccccc2)cc1F (stereo not drawn) | 0 | 14 | 3 | 6 | 7 | 11
O=C(Cn1c(=S)[nH]c2ccccc2c1=O)N1CCC2(CC1)OCCO2 | -4 | 1 | -1 | 2 | -2 | 5
NC(Cc1ccc(F)cc1)c1csc(Nc2ncccn2)n1 (stereo not drawn) | 4 | 1 | -12 | -7 | 2 | 7
c1ccc2c(c1)Sc1ccccc1N2CC1CN2CCC1CC2 (stereo not drawn) | -9 | 0 | 5 | 99* | -26 | 1
CC(=NCCO)c1c(O)n(C2CCCCC2)c(=O)[nH]c1=O | -2 | 0 | -13 | -1 | 4 | 16
CCOC(C(=O)OCC(O)CN(CC)CC)(c1ccccc1)c1ccccc1 (stereo not drawn) | -6 | 1 | -11 | -2 | 2 | 17
O=C1Nc2ccc(Br)cc2C(c2ccccc2)=NC1O (stereo not drawn) | 2 | 0 | 7 | -3 | 17 | -8
CCOc1cc2c(cc1OCC)-n1cccc1C(c1ccc(C(C)C)cc1)NC2 (stereo not drawn) | -1 | 4 | -4 | -17 | 9 | 15

Source: PubChem BioAssay
